This is a sample that favours compounds with a hit; in the whole collection about 1.9% have one here.
BaF3 parental: reduces parental Ba/F3 cell viability, JAK2V617F counter-screen. CellTiter-Glo ATP luminescence. inhibition, % at 5.6 µM. actives 1.1% (n = 220,000). AID 1486;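 active means inhibition above a per-campaign cutoff, the mean inhibition of all tested compounds plus 3 SD, cut at about 27% in these data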;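 further: 0% = DMSO wells and 100% = JAK Inhibitor I control wells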
Ba/F3 V617F tox: loss of viability in JAK2V617F-driven Ba/F3 cells; actives 1.1% (n = 220,000); inhibition, % at 5.6 µM; AID 1446; Ba/F3 EpoR-JAK2V617F viability, ATP luminescence;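 active means inhibition above the campaign mean plus 3 SD over all tested compounds, cut at about 24% in these data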;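 further: cytokine-independent growth of Ba/F3 cells driven by EpoR plus mutant JAK2; 0% = DMSO-treated cells and 100% = JAK inhibitor I control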
APP transl inh: APP translation inhibition | SH-SY5Y APP 5'UTR-luciferase reporter, luminescence | inhibition, % at 2 µM | actives 0.82% (n = 190,000);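 active means inhibition above a set limit, derived from the sample mean plus 3 SD, cut at about 45% in these data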
KLF5 inh: kruppel-like factor 5 inhibition | actives 0.23% (n = 290,000) | DLD-1 KLF5 promoter-luciferase reporter, luminescence | inhibition, % at 5 µM;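 active means inhibition above a per-plate limit of that plate's mean compound inhibition plus 3 SD, cut at about 60% in these data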;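 further: 0% = DMSO wells and 100% = LY294002 at 200 µM; higher means less KLF5 promoter-driven luciferase light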
IEC-6 tox: IEC-6 cytotoxicity, counter-screen for KLF5 inhibitors. luminescence viability. inhibition, % at 5 µM. actives 0.78% (n = 290,000). AID 1825; in the data active means inhibition above about 22%;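 further: 0% = plate median of test compound wells and 100% = cytotoxic reference compound wells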
An asterisk follows results filed as active; · = no result shown.

SMILES	BaF3 parental	Ba/F3 V617F tox	APP transl inh	KLF5 inh	IEC-6 tox
Cc1cc(OCC[N+]2(C)CCCCC2)nc2ccccc12	48*	50*	·	-32	-9
COc1ccc(C(C)=O)cc1COC(=O)c1ccc(N)c([N+](=O)[O-])c1	-3	-4	6	2	31*
Nc1cccc(CCc2nc3cc4ccccc4cc3[nH]2)c1	51*	88*	17	-49	49*
Cc1ncsc1CCC(=O)N1CCCC(Nc2ccc(C(C)C)cc2)C1 (stereo not given)	·	·	·	-12	-1
CCOC(=O)c1ccc(CC2S/C(=C(\C#N)C(C)=O)NC2=O)cc1 (stereo not given)	4	-1	12	-6	-3
O=C(c1cc(COc2ccc(F)cc2F)on1)N1CCN(C2CCCC2)C(=O)C1	·	·	·	-50	1
CC(Oc1ccccc1F)C(=O)NNC(=O)c1cc2ccccc2o1 (stereo not given)	8	0	16	-29	-2
C[C@H]1O[C@H](O[C@H]2[C@H](O)[C@@H](O)[C@@H](O[C@H]3[C@H](O)[C@@H](O)C(O)O[C@@H]3CO)O[C@@H]2CO)[C@H](O)[C@@H](O)[C@@H]1N[C@H]1C=C(CO)[C@@H](O)[C@H](O)[C@H]1O (stereo not given in full)	-7	24*	·	10	34*
CCCCOc1ccc(Br)cc1CSC(=N)N	34*	30*	52*	-10	3
Cc1ccc(-c2c[n+]3c(n2-c2ccccc2)CCC3)cc1	65*	82*	·	9	22
Cc1cccc(N2CCN(C(=O)c3ccc4c(c3)NC(=O)C(CSCc3cccc(F)c3)N4)CC2)c1C (stereo not given)	·	·	·	-15	-3
NNC(=O)Cn1c(-c2nonc2N)nc2ccccc21	5	-1	-10	-7	-8
CCOc1ccc(/C=N/NC(=O)c2[nH]ncc2Br)c(O)c1	7	21	-24	-16	29*
Cc1ccc2nc(NC(=O)CCn3cccc3)sc2c1	7	0	-2	-35	-2
CN(C)CC(CCC(CN(C)C)C(=O)c1ccccc1)C(=O)c1ccccc1 (stereo not given)	104*	99*	·	91*	100*
COc1ccc(C(=O)Nc2ccc3[nH]c(-c4cccc(OC)c4)cc(=O)c3c2)cc1	5	0	91*	5	4
CCc1ccc(NC(=O)CN2CCCN(S(=O)(=O)c3ccc(F)cc3)CC2)cc1	·	·	·	1	1
COc1cccc2cc(C(=O)Nc3ccc(S(=O)(=O)NCC4CCCO4)cc3)c(=O)oc12 (stereo not given)	0	0	·	-12	3
Cc1cccc(/C(N)=N/OC(=O)CCCc2ccccc2)c1	·	·	·	-64	-4
COc1cccc(/C=N/Nc2nc(Nc3ccc([N+](=O)[O-])cc3)nc(N3CCCC3)n2)c1O	3	-1	43	-6	1
COc1ccc(N2CCN(C(c3cccs3)C(C)NS(C)(=O)=O)CC2)cc1 (stereo not given)	5	1	-18	-4	3
O=C(c1cc(Br)c[nH]1)N1CCSCC1	·	·	·	-1	-4
O=C(/C=C/c1cccnc1)/C=C/c1cccnc1	103*	95*	·	5	49*
O=C(Nc1ccncc1)C1COc2ccccc2O1 (stereo not given)	4	3	6	1	6
Cc1cc(C)nc(Nc2cccc(C(F)(F)F)c2)n1	·	·	·	-23	-15
SMILES	BaF3 parental	Ba/F3 V617F tox	APP transl inh	KLF5 inh	IEC-6 tox
O=C1CCC/C1=C\Nc1ccc(Cl)c([N+](=O)[O-])c1	58*	1	·	-2	0
COc1cccc(Cn2c(-c3nonc3N)nc3ccccc32)c1	79*	86*	92*	-38	9
COC(=O)c1[nH]c(C)c(/C(O)=C2\C(=O)C(=O)N(CCN3CCOCC3)C2c2ccco2)c1C (stereo not given)	0	-2	·	-21	-6
Cc1cc(N2CCN(c3nc4ccccc4s3)CC2)n2ncnc2n1	48*	44*	12	-25	5
O=C(Nc1ccccc1)c1cccc(N2C(=O)C3C4C=CC(C5CC45)C3C2=O)c1 (stereo not given)	·	·	·	-33	2
Cc1cccc2c(C(=O)N3CCCCC3)cc(-c3ccccc3)nc12	·	·	·	-23	-3
Cc1ccc(Nc2nc(N)nc(CN3CCC(C)CC3)n2)c(C)c1	89*	-2	-16	-9	6
O=C(Nc1nc2ccccc2s1)C1CCN(S(=O)(=O)c2cc([N+](=O)[O-])ccc2Cl)CC1	43*	4	·	3	0
O=C(O)Cn1c2c(c3ccccc31)CSc1ccc(Cl)cc1-2	·	·	·	-24	5
Cc1ccccc1C(=O)Nc1cccc(N)c1	4	0	56*	-32	4
COc1cccc(C(=O)NN/C(C)=C/C(=O)C(F)(F)C(F)(F)C(F)(F)F)c1	4	0	-14	-11	0
CCOc1cc(S(=O)(=O)n2ccnc2)ccc1Br	5	2	1	-22	1
O=C(CCc1ccccc1)NC(c1cccs1)c1cc(Cl)c2cccnc2c1O (stereo not given)	1	-1	68*	-14	-4
CC1(C)CC(=O)C(CC2=C(O)CC(C)(C)CC2=O)=C(O)C1	1	2	-4	-29	2
Cc1ccc(SCC(=O)N2N=CCC2c2ccccc2)cc1 (stereo not given)	1	-3	7	-38	-7
C/C(=N\Nc1ncc(Cl)cc1Cl)c1ccccn1	7	4	70*	-33	1
Nc1[nH]c2cc([N+](=O)[O-])ccc2c1-c1ccccn1	·	·	·	13	16
CCOC(=O)C(CC)/C(C)=N\NC(=O)c1ccccc1O (stereo not given)	9	10	52*	16	-4
CN(C)S(=O)(=O)N(CC(=O)Nc1ccc(F)c(F)c1)c1ccccc1	0	-8	59*	-58	-4
CC[C@H]1OC(=O)[C@H](C)[C@@H](O[C@H]2C[C@@](C)(OC)[C@@H](O)[C@H](C)O2)[C@H](C)[C@@H](O[C@@H]2O[C@H](C)C[C@H](N(C)C)[C@H]2O)[C@](C)(O)C[C@@H](C)C(=NOCOCCOC)[C@H](C)[C@@H](O)[C@]1(C)O	·	·	·	-30	0
Cc1cc(C(=O)NN=C2CCCCC2)c2ccccc2n1	0	0	80*	2	3
O=C1NC2(CCCCCC2)C(=O)N1Cc1ccccc1Br	·	·	·	-32	6
CCSc1nccc(-c2nn(-c3ccc(C)cc3)ccc2=O)n1	38*	31*	·	7	17
CSc1sc(-c2n[nH]c(=S)n2C)c2c1C=CCC2	-1	-2	·	-5	-8
CCOc1ccc(CN=C(N)N=C(N)N)cc1Cl	27*	21	-22	5	-1
SMILES	BaF3 parental	Ba/F3 V617F tox	APP transl inh	KLF5 inh	IEC-6 tox
O=[N+]([O-])c1ccc(C[n+]2ccc(Cc3ccccc3)cc2)cc1	37*	13	-43	-18	-1
O=C(Nc1ccc(-c2ccc3nncn3n2)cc1)c1ccc(Br)o1	5	-3	17	-27	-6
Cc1cc(-c2cccs2)c(C#N)c(=S)[nH]1	63*	20	·	-1	-3
O=C(C[n+]1cc(-c2ccccc2)n2c1CCC2)c1cccs1	39*	26*	-10	-40	-10
Cc1ccccc1NS(=O)(=O)c1csc(C(N)=O)c1	·	·	·	-27	1
N#C/C(C(=O)Nc1ccc(Cl)cc1)=C(/S)Nc1ccccc1	·	·	·	0	5
COc1ccccc1-c1nnc(NC(=O)c2ccc(S(=O)(=O)N(C)CC3CCCO3)cc2)o1 (stereo not given)	·	·	·	49	12
Cc1ccc(-c2nc3cnccn3c2Nc2ccccc2)o1	·	·	-28	·	·

High-throughput results from PubChem BioAssay.
